Laboratory results as given in PubChem BioAssay (Tox21).
“And” between values parts separate entries of the source, which are not always exact repeats. Equal entries are not always repeated. Results filed as inconclusive are left out. Where a call stands in place of a potency, no number is given. The source made the active and inactive calls. Unless noted, calls come from the whole dose curve; as a rule, active = well fitted curve in the direction sought with a large enough effect in the repeat runs; inconclusive = weak or mixed curves; inactive = no such curve, though single readings can be large; an effect the other way counts as inactive or inconclusive.

Columns and labels:
[1] = qHTS assay to identify small molecule antagonists of the peroxisome proliferator-activated receptor delta (PPARd) signaling pathway - cell viability counter screen (AID 743213); note: nearly all actives have a fitted effect of over 50% in size; note: potency is the fitted concentration of half-maximal effect
Outline: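 HEK293H PPARd UAS-bla cells, 5 h pre-incubation, compound + L165041 300 nM final, 17 h 37 C; B/G FRET substrate 2 h RT; then CellTiter-Glo 30 min RT, luminescence.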

[2] = target: Bile acid receptor (Homo sapiens) (UniProt Q96RI1); experiment: qHTS assay to identify small molecule antagonists of the farnesoid-X-receptor (FXR) signaling pathway (AID 743217; active = well fitted inhibition curve with a large enough effect in the signal ratio in the repeat runs, not every such curve was filed as active; the % refers to the signal ratio)
Sequence of Bile acid receptor (Homo sapiens) (Q96RI1 whole entry, looked up): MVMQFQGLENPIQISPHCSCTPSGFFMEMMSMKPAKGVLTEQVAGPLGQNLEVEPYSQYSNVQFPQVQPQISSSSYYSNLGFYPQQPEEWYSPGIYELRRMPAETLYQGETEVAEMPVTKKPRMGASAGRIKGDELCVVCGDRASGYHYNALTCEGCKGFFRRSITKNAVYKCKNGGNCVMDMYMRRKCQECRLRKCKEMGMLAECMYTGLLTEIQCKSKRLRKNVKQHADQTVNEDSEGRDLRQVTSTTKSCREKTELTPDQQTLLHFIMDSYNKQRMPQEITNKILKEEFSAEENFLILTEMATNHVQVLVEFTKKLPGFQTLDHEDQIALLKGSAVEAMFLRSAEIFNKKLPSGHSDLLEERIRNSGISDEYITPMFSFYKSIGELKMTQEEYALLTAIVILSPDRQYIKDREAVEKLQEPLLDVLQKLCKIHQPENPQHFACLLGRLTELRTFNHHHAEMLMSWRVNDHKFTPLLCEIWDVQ
Outline: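 GeneBLAzer FXR-UAS-bla HEK 293T, CDCA-stimulated (50 uM final). Compound treatment 16 h, 37 °C. Detection: beta-lactamase cleavage of B/G FRET substrate, fluorescence.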

[3] = qHTS assay to identify small molecule agonists of the farnesoid-X-receptor (FXR) signaling pathway - cell viability counter screen (AID 743218); note: nearly all actives have a fitted effect of over 45% in size; note: potency is the fitted concentration of half-maximal effect
Outline: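 Parallel cytotoxicity test: compound-treated (16 h, 37 C) HEK 293T FXR-bla reporter cells were lysed with CellTiter-Glo and luminescence recorded.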

[4] = target: Bile acid receptor (Homo sapiens) (UniProt Q96RI1); experiment: qHTS assay to identify small molecule agonists of the farnesoid-X-receptor (FXR) signaling pathway (AID 743220; active = well fitted activation curve with a large enough effect in the signal ratio in the repeat runs, not every such curve was filed as active; the % refers to the signal ratio)
Outline: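 Beta-lactamase reporter under UAS control in GeneBLAzer FXR HEK 293T cells (5000/well) measured with LiveBLAzer FRET substrate after 2 h at room temperature. Compound exposure lasted 16 h at 37C.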

[5] = qHTS assay to identify small molecule antagonists of the farnesoid-X-receptor (FXR) signaling pathway - cell viability counter screen (AID 743221; active = well fitted cell-killing curve with a large enough effect in the repeat runs, not every such curve was filed as active; note: nearly all actives have a fitted effect of over 50% in size; note: potency is the fitted concentration of half-maximal effect)
Outline: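 HEK 293T FXR-bla cells, 5 h pre-incubation; compound + CDCA 50 uM final, 16 h, 37 C; beta-lactamase FRET read first, then CellTiter-Glo luminescence, 30 min RT.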

[6] = qHTS assay to identify small molecule agonists of the vitamin D receptor (VDR) signaling pathway - cell viability counter screen (AID 743224); note: nearly all actives have a fitted effect of over 50% in size; note: potency is the fitted concentration of half-maximal effect
Outline: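 Plated VDR-bla cells (4 h, 37C) received compound, incubated 16 h, then LiveBLAzer substrate 2 h RT; CellTiter-Glo added afterwards, luminescence read at 30 min.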

[7] = target: Vitamin D3 receptor (Homo sapiens) (UniProt P11473); experiment: qHTS assay to identify small molecule agonists of the vitamin D receptor (VDR) signaling pathway (AID 743222; calls by dose curve)
Sequence of Vitamin D3 receptor (Homo sapiens) (P11473 whole entry, looked up): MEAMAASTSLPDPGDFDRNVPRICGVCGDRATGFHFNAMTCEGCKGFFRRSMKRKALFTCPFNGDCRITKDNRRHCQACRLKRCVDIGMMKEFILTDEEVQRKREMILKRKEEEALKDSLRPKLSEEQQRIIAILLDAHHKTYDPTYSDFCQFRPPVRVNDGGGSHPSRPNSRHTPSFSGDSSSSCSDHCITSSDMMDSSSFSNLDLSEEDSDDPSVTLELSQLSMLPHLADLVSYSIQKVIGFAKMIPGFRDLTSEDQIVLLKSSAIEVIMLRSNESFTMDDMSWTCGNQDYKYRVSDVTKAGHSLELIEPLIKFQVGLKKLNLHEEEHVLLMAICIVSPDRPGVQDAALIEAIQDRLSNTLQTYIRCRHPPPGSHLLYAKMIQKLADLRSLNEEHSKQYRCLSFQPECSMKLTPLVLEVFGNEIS
Outline: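 In VDR-bla cells, compound-induced beta-lactamase expression is quantified by FRET substrate fluorescence. Treatment lasts 16 h at 37C; substrate develops 2 h at room temperature.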

[8] = target: Vitamin D3 receptor (Homo sapiens) (UniProt P11473); experiment: qHTS assay to identify small molecule antagonists of the vitamin D receptor (VDR) signaling pathway (AID 743223; active = well fitted inhibition curve with a large enough effect in the signal ratio in the repeat runs, not every such curve was filed as active; the % refers to the signal ratio; note: potency is the fitted concentration of half-maximal effect)
Outline: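 Beta-lactamase reporter read-out: FRET substrate fluorescence after 2 h at room temperature, following 16 h exposure of VDR-bla cells to test compound plus 3 nM (final) 1alpha,25-dihydroxyvitamin D3 agonist at 37C.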

[9] = target: Peroxisome proliferator-activated receptor delta (Homo sapiens) (UniProt Q03181); experiment: qHTS assay to identify small molecule antagonists of the peroxisome proliferator-activated receptor delta (PPARd) signaling pathway (AID 743215; active = well fitted inhibition curve with a large enough effect in the signal ratio in the repeat runs, not every such curve was filed as active; the % refers to the signal ratio;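 note: cells stimulated with agonist L165041 at 300 nM final during compound exposure; series mostly up to about 62 µM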)
Sequence of Peroxisome proliferator-activated receptor delta (Homo sapiens) (Q03181 whole entry, looked up): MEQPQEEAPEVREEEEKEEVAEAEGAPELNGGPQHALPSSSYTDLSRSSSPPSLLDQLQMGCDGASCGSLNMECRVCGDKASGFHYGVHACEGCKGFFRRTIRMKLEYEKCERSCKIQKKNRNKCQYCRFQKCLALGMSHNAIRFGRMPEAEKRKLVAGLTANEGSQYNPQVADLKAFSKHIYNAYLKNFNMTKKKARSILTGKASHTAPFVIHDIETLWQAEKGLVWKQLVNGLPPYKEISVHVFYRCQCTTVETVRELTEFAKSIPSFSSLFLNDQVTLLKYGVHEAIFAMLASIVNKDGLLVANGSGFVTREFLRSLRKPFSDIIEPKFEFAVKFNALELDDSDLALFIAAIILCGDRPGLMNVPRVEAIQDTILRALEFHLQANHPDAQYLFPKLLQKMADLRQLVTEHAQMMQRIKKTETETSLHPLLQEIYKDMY
Outline: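 HEK293H UAS-bla, PPARd; agonist L165041 300 nM final with cpd in DMSO; 37 C 17 h; FRET substrate, RT 2 h; fluorescence intensity.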

Structure (SMILES) | Potency [1] | Potency [2] | Potency [3] | Potency [4] | Potency [5] | Potency [6] | Potency [7] | Potency [8] | Potency [9]
Cc1ccc(N/N=c2\c(=O)cc/c(=N\Nc3ccc(S(=O)(=O)O)cc3)c2=O)c(C)c1 | inactive | inactive | inactive | inactive | inactive | inactive |  |  | 
CC(C)NC[C@@H](O)COc1ccc(CC(N)=O)cc1 | inactive |  | inactive |  | inactive | inactive | inactive | inactive | 
CC(N=C(NC#N)Nc1ccncc1)C(C)(C)C (stereo unspecified) | inactive | inactive |  | inactive | inactive | inactive |  |  | 
COc1ccc2c(c1)c(CC(=O)OC/C=C(\C)CC/C=C(\C)CCC=C(C)C)c(C)n2C(=O)c1ccc(Cl)cc1 | inactive |  | inactive | inactive | inactive | inactive |  | inactive | 
CCCCCCCCCCCCCC[N+](C)(C)Cc1ccccc1 | 22.2 µM (active) and 10.6 µM (active) | inactive | 23.7 µM (active) | inactive | 49.7 µM (active) | 24.9 µM (active) | inactive | 44.3 µM (active) | 
CC(C(=O)O)c1ccc2c(c1)[nH]c1ccc(Cl)cc12 (stereo unspecified) | inactive |  | inactive | inactive | inactive | inactive |  | inactive | 
CCN(CCN)c1cccc(C)c1 | inactive |  | inactive |  | inactive | inactive | inactive | inactive | 
NC(=S)NC(N)=S | inactive |  | inactive |  | inactive | inactive | inactive | inactive | 
Cc1nc(-c2ccc(Cl)cc2)oc1COC(C)(C)C(=O)O | inactive | inactive |  | inactive | inactive | inactive | inactive | inactive | 
CCO[Si](OCC)(OCC)OCC | inactive |  | inactive |  | inactive | inactive | inactive | inactive | 
O=C1OC2(c3ccc(O)cc3Oc3cc(O)ccc32)c2ccc(N=C=S)cc21 | inactive |  |  | inactive | inactive | inactive |  |  | inactive
CCCCCCCCCCCCCCCC[N+](C)(C)CC | 17.4 µM (active) and 21.1 µM (active) |  | 31 µM (active) and 29.8 µM (active) | inactive | 43.8 µM (active) and 29.8 µM (active) | 21.9 µM (active) |  |  | 
COc1cccc(OC)c1C(=O)O | inactive |  | inactive |  | inactive | inactive | inactive |  | 
c1ccc(SSc2ccccc2)cc1 | inactive |  |  |  | inactive | inactive | inactive |  | inactive
CCCC(=O)OCOC(=O)C1=C(C)NC(C)=C(C(=O)OC)C1c1cccc(Cl)c1Cl (stereo unspecified) | inactive |  | inactive |  | inactive |  | inactive | inactive | 
Nc1cc(Cl)c(O)c(Cl)c1 | inactive |  | inactive |  | inactive |  |  |  | 
CCCc1ccc(OCC(=O)N2CCN(C(=O)COc3ccc(CCC)cc3OC)CC2)c(OC)c1 | inactive | inactive |  | inactive | inactive | inactive | inactive | inactive | 
CCC(C)[O-].CCC(C)[O-].CCOC(=O)/C=C(/C)[O-].[Al+3] | inactive |  | inactive |  | inactive | inactive |  |  | 
COCCOc1cc2cc(C(=O)NC3CCN(C(C)C)CC3)n(CC(=O)Nc3ccc(Cl)cn3)c2cn1 | inactive |  |  |  | inactive | inactive | inactive |  | 
CCCCC(CC)CN1CN(CC(CC)CCCC)CC(C)(N)C1 (stereo unspecified) |  | inactive |  | inactive | inactive | 29.8 µM (active) |  | inactive | inactive
Oc1c(I)cc(Cl)c2cccnc12 |  |  | inactive |  | inactive | 5.49 µM (active) | inactive | 8.69 µM (active) | 
O=C1c2ccccc2C(=O)N1SC1CCCCC1 |  |  | inactive | inactive | inactive | 54.9 µM (active) | inactive |  | 
